# Measurements reported in PubChem BioAssay (NCATS).
# Records with an inconclusive call do not appear. Where a call stands in place of a potency, no number is given. Calls of active or inactive are those of the source. Calls follow the shape of the dose curve; as a rule, active = well fitted curve in the direction sought with a large enough effect; inconclusive = small, poorly fitted or top-dose-only effect, or another doubt; inactive = no such curve, though single readings can be large; an effect the other way counts as inactive or inconclusive.
# Test: Confirmation and Secondary Assay for Modulators of Hemoglobin Beta Chain Splicing at IVS2 654 locus (AID 910);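 also: HeLa cells stably carrying EGFP split by mutant beta-globin IVS2-654 intron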
# Details: HeLa EGFP-654 splicing reporter, GFP fluorescence, 48 h; series mostly up to 46.1 µM
# Summary of the method: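 HeLa cells stably expressing EGFP interrupted by β-globin IVS2-654 intron, seeded overnight in Opti-MEM/2% FCS, then treated 2 days at 37 °C. Restored splicing read as total peak GFP intensity per well by laser scanning cytometry (488 nm excitation, 500–520 nm emission); 500 nM antisense PNA as control.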
row,SMILES,outcome
1,NS(=O)(=O)c1cc2c(cc1C(F)(F)F)NC(Cc1ccccc1)NS2(=O)=O (configuration not stated),inactive
2,NC(=O)N/N=C/c1ccc([N+](=O)[O-])o1,inactive
3,Cn1cc[nH]c1=S,inactive
4,CC(C)(C(=O)O)c1ccc(C(O)CCCN2CCC(C(O)(c3ccccc3)c3ccccc3)CC2)cc1 (configuration not stated),inactive
5,CSc1ccc2c(c1)C(N1CCN(C)CC1)Cc1ccccc1S2 (configuration not stated),inactive
6,CSc1ccc2c(c1)N(CCC1CCCCN1C)c1ccccc1S2 (configuration not stated),inactive
7,CNCCC(Oc1ccc(C(F)(F)F)cc1)c1ccccc1 (configuration not stated),inactive
8,CC1=C(CC(=O)O)c2cc(F)ccc2/C1=C\c1ccc(S(C)=O)cc1 (configuration not stated),inactive
9,CN(C)CCCN1c2ccccc2Sc2ccc(Cl)cc21,inactive
10,OCCN1CCN(CCCN2c3ccccc3Sc3ccc(Cl)cc32)CC1,inactive
11,CN1CCOC(c2ccccc2)c2ccccc2C1 (configuration not stated),inactive
12,COc1ccc(Cl)cc1C(=O)NCCc1ccc(S(=O)(=O)NC(=O)NC2CCCCC2)cc1,inactive
13,O=C1c2c(O)cccc2Cc2cccc(O)c21,inactive
14,COC(=O)C1=C(C)NC(C)=C(C(=O)OC)C1c1ccccc1[N+](=O)[O-],inactive
15,CNCC(O)c1ccc(O)c(O)c1 (configuration not stated),inactive

# Test: qHTS Assay for Identification of Small Molecule Agonists for Thrombopoietin (TPO) Signaling Pathway (AID 917)
# Details: TPO signaling pathway reporter cells, agonist qHTS, stimulated with TPO at its EC50; series mostly up to 38.5 µM
# Summary of the method: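 Murine Ba/F3 cells stably expressing human TPO receptor and a Glycoprotein IIb promoter–luciferase reporter were IL-3-starved overnight, then treated with compounds plus TPO (26 pM final, its EC50) for 24 hrs at 37 C; luminescence was read.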
row,SMILES,outcome
1,NC1CCN(c2cccc(Cl)n2)CC1,inactive
2,CC1=C(CC(=O)O)c2cc(F)ccc2/C1=C\c1ccc(S(C)=O)cc1 (configuration not stated),inactive
3,CC(C)NC[C@H](O)c1ccc(O)c(O)c1,inactive
4,CCCn1cnc2c1c(=O)n(CCCCC(C)=O)c(=O)n2C,inactive
5,C[C@]12CC[C@@H]3c4ccc(O)cc4CC[C@H]3[C@@H]1CCC2=O,inactive
6,COc1ccc(Cl)cc1C(=O)NCCc1ccc(S(=O)(=O)NC(=O)NC2CCCCC2)cc1,inactive
7,N=c1c[n+](N2CCOCC2)[n-]o1,inactive
8,NC(N)=NCCC[C@H](N)C(=O)O,inactive
9,CCCCCCCCCCCCCCCC(=O)NCCO,inactive

# Test: qHTS Assay for Identification of Small Molecule Antagonists for Thrombopoietin (TPO) Signaling Pathway (AID 918); also: potency is read from the fitted curve at half-maximal effect; nearly all actives have a fitted effect of over 60% in size
# Details: TPO-dependent cell signaling reporter, antagonist mode
# Summary of the method: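 Murine Ba/F3 cells expressing human TPO receptor and a Glycoprotein IIb promoter-luciferase reporter, IL-3-starved overnight, treated with compound plus TPO at EC50 (26 pM final). After 24 h at 37 C, luminescence read to detect inhibitors.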
row,SMILES,Potency
1,CN(C)CCCN1c2ccccc2Sc2ccc(Cl)cc21,12.6 µM (active)
2,OCCN1CCN(CCCN2c3ccccc3Sc3ccc(Cl)cc32)CC1,15.8 µM (active)
3,OCc1cc(C(O)CNCCCCCCOCCCCc2ccccc2)ccc1O (configuration not stated),10 µM (active)

# Test: Cell Viability - LYMP2-001 (AID 921); also: nearly all actives have a fitted effect of over 70% in size
# Details: LYMP2-001 lymphoblastoid cell viability; series mostly up to 92.2 µM
# Summary of the method: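 Human lymphoblastoid cells (Coriell), 2500 per well, were preincubated 5 hr at 37 C, then exposed to compounds in complete medium for 24 hr at 37 C. Cellular ATP was read by CellTiter-Glo luminescence; AC50 from Hill fits of concentration-response data.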
row,SMILES,outcome
1,NC(=O)N/N=C/c1ccc([N+](=O)[O-])o1,inactive
2,C[C@]12C[C@H](O)[C@H]3[C@@H](CCC4=CC(=O)CC[C@@]43C)[C@@H]1CC[C@@H]2C(=O)CO,inactive
3,NC(=O)c1ncn([C@@H]2O[C@H](CO)[C@@H](O)[C@H]2O)n1,inactive
4,O=C1c2c(O)cccc2Cc2cccc(O)c21,inactive
5,NCCNCCNCCN,inactive
